PubChem BioAssay (NCATS)
“And” between values parts separate entries of the source, which are not always exact repeats. Identical values can stand only once. Results filed as inconclusive are left out. Where a call stands in place of a potency, no number is given. Some compounds were tested as several samples or in several runs, with calls that do not always agree. The source made the active and inactive calls. Unless noted, calls come from the whole dose curve; as a rule, active = well fitted curve in the direction sought with a large enough effect; inconclusive = small, poorly fitted or top-dose-only effect, or another doubt; inactive = no such curve, though single readings can be large; an effect the other way counts as inactive or inconclusive.

Columns and labels:
[1] = A High-Content qHTS Against Drug Library for the Identification of Small Molecules that Inhibit DYT1 Early Onset Primary Dystonia-Associated Cell Pathology (AID 1645839; calls by dose curve; note: series mostly up to about 46 µM)
Method in brief: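 Cells were seeded and left for 24 h, then dosed with compound alongside tetracycline induction of mutant EGFP-TorsinA. They were incubated for 48 h, fixed in 4% paraformaldehyde, permeabilized and imaged for mislocalization (%pathology) and cell count.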

[2] = target: Cytochrome P450 2D6 (Homo sapiens) (UniProt P10635); test: Cytochrome P450 family 2 subfamily D member 6 (CYP2D6) small molecule antagonists: luciferase biochemical (cell-free) qHTS assay (AID 1645840; active = well fitted curve in the direction sought with a large enough effect in the repeat runs; an effect the other way counts as inactive or inconclusive; note: nearly all actives have a fitted effect of over 55% in size; note: potency is the fitted concentration of half-maximal effect)
Cytochrome P450 2D6 (Homo sapiens), sequence (P10635 whole entry, looked up): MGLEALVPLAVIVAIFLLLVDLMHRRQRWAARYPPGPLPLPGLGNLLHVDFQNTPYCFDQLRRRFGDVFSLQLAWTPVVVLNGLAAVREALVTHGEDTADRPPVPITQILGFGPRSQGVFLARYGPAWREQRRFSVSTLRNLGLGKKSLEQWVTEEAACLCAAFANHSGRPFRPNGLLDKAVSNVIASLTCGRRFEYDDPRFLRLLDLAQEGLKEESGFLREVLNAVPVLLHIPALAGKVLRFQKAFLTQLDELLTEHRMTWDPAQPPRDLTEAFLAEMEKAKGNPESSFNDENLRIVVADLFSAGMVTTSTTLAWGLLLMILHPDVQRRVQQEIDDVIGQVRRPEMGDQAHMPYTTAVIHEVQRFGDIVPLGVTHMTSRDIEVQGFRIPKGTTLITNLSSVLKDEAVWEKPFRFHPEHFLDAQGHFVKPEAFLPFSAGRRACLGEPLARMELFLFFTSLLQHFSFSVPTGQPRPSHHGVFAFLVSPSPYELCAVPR
Method in brief: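 P450-Glo CYP2D6 system: proluciferin substrate converted by enzyme to luciferin, read by luminescence proportional to activity. Enzyme-substrate mix with compound 10 min at room temperature, then NADPH regeneration 1 h before detection reagent.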

[3] = target: Cytochrome P450 2C9 (Homo sapiens) (UniProt P11712); test: Cytochrome P450 family 2 subfamily C member 9 (CYP2C9) small molecule antagonists: luciferase biochemical (cell-free) qHTS assay (AID 1645842; active = well fitted curve in the direction sought with a large enough effect in the repeat runs; an effect the other way counts as inactive or inconclusive; note: nearly all actives have a fitted effect of over 55% in size; note: potency is the fitted concentration of half-maximal effect)
Cytochrome P450 2C9 (Homo sapiens), sequence (P11712 whole entry, looked up): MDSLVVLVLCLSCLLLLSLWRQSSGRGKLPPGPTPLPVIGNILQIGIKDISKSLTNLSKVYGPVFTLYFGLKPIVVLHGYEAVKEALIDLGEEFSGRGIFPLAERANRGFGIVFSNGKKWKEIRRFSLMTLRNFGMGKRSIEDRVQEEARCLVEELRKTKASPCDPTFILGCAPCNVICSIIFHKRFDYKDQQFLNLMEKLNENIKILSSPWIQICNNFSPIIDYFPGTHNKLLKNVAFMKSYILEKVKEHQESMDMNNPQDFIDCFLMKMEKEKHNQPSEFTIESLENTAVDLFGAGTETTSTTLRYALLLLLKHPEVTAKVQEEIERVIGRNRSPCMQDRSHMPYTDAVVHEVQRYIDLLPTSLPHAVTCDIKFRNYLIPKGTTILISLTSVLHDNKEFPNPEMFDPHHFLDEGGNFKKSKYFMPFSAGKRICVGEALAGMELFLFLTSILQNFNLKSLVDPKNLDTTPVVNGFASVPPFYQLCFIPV
Method in brief: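 P450-Glo CYP2C9 system: proluciferin substrate with enzyme in mix containing 0.4% BSA, 10 min at room temperature, then NADPH regeneration solution added and incubated 1 h at 37C. Detection reagent stopped reaction; luminescence read after 20 min as RLU.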

Papain (Carica papaya) = Papain (Carica papaya) (UniProt P00784); test: Primary qHTS assay for inhibitors of the protease papain (AID 1645873);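 note: papain turnover of Z-FR-AMC read as the AMC fluorescence gain over 10 min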; note: potency is the fitted concentration of half-maximal effect
Papain (Carica papaya), sequence (P00784 whole entry, looked up, the tested form may be a part): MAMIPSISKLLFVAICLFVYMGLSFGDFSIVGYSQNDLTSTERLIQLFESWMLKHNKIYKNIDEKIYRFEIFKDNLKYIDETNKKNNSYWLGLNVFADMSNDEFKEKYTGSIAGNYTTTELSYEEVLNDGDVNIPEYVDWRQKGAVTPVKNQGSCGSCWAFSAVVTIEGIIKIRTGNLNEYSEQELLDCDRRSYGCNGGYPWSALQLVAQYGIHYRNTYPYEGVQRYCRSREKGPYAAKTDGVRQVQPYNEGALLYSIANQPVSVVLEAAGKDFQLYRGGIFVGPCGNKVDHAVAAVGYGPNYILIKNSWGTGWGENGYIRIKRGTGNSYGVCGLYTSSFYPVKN

[4] = Primary qHTS for inhibitors of nuclear receptor binding SET domain protein 2 (NSD2) in an isogenic RCH-ACV NSD2 p.E1099K mutant (9B) (AID 1645876); note: nearly all actives have a fitted effect of over 70% in size; note: potency is the fitted concentration of half-maximal effect
[5] = Primary qHTS for inhibitors of nuclear receptor binding SET domain protein 2 (NSD2) in an RCH-ACV wild type WT cells (2C) (AID 1645877); note: nearly all actives have a fitted effect of over 70% in size; note: potency is the fitted concentration of half-maximal effect
[6] = target: N-terminal Xaa-Pro-Lys N-methyltransferase 1 (Homo sapiens) (UniProt Q9BV86); test: Confirmatory qHTS for Inhibitors of N-terminal methyltransferase 1 (NTMT1): MTaseGlo Assay (AID 1645874);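 note: luminescence from SAH made as NTMT1 methylates SPKRIA peptide using SAM; series mostly up to about 100 µM; nearly all actives have a fitted effect of over 65% in size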
N-terminal Xaa-Pro-Lys N-methyltransferase 1 (Homo sapiens), sequence (Q9BV86 whole entry, looked up): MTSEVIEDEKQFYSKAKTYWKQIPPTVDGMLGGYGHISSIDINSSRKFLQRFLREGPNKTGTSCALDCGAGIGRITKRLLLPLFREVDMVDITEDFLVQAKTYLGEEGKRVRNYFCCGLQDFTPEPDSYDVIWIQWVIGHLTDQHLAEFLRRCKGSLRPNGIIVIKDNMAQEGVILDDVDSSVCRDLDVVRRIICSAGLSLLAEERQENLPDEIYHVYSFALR
Method in brief: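 SPKRIA peptide at 1 uM was methylated by 125 nM NTMT1 using 100 uM SAM over 30 min at room temperature, following a 15 min compound preincubation. Product SAH was detected luminescently.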

[7] = target: Rap guanine nucleotide exchange factor 3 (Homo sapiens) (UniProt O95398); test: Confirmatory qHTS for antagonist of cAMP-regulated guanine nucleotide exchange factor 3 (EPAC1) (AID 1645880); note: nearly all actives have a fitted effect of over 55% in size
Rap guanine nucleotide exchange factor 3 (Homo sapiens), sequence (O95398 whole entry, looked up): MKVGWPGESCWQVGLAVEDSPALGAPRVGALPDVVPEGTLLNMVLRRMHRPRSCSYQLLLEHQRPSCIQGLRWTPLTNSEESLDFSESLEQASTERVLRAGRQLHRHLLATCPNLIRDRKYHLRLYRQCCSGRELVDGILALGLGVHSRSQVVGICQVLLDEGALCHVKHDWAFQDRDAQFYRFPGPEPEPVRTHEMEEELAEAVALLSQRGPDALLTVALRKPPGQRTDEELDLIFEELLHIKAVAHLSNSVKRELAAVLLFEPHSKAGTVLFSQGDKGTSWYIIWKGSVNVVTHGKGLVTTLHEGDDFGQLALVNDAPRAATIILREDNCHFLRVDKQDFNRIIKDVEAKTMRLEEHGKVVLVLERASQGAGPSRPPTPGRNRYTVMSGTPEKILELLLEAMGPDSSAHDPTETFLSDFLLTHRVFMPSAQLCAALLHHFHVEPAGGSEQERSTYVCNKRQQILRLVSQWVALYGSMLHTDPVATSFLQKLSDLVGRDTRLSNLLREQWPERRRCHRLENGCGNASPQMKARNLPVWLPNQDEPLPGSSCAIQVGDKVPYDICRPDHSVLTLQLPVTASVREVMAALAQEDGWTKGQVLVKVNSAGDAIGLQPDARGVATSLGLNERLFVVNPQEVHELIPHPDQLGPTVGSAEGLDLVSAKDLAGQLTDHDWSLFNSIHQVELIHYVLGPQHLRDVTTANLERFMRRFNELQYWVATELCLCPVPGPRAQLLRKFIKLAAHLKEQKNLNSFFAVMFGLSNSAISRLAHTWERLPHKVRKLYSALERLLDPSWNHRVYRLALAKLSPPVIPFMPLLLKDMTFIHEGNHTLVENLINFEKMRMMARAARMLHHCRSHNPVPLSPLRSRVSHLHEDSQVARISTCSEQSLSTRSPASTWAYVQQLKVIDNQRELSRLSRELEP
Method in brief: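 Released BODIPY-GDP fluoresces less than Rap1-bound BODIPY-GDP; the signal is followed at 480/540 nm at 5-min intervals over 30 min, after 5 min at room temperature. Reactions contain 100 nM EPAC1, 250 nM RAP1B-BODIPY-GDP and 50 uM GDP; results are normalized to ATA and DMSO.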

[8] = target: Rap guanine nucleotide exchange factor 3 (Homo sapiens) (UniProt O95398); test: Confirmatory qHTS for agonist of cAMP-regulated guanine nucleotide exchange factor 3 (EPAC1) (AID 1645881);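 note: EPAC1 catalysed release of BODIPY-GDP from Rap1B seen as fluorescence loss; nearly all actives have a fitted effect of over 75% in size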
[9] = target: Cytochrome P450 3A4 (Homo sapiens) (UniProt P08684); test: Cytochrome P450 family 3 subfamily A member 4 (CYP3A4) small molecule antagonists: luciferase qHTS assay (AID 1645841; active = well fitted curve in the direction sought with a large enough effect in the repeat runs; an effect the other way counts as inactive or inconclusive; note: nearly all actives have a fitted effect of over 45% in size)
Cytochrome P450 3A4 (Homo sapiens), sequence (P08684 whole entry, looked up): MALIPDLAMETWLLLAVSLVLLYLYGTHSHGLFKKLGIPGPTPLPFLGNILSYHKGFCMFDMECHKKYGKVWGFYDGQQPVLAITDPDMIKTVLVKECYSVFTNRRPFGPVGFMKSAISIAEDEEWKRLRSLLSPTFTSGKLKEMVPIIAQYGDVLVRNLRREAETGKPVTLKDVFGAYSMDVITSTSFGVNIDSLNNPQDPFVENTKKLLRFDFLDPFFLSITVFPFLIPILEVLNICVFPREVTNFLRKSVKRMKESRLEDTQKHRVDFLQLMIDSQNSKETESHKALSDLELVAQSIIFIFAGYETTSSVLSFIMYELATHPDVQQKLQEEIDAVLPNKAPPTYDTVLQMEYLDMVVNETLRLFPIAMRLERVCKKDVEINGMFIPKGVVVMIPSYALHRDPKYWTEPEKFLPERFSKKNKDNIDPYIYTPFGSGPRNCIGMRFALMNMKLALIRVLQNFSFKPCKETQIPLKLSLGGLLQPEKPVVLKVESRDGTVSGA
Method in brief: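 P450-Glo CYP3A4 enzyme with proluciferin substrate preincubated 10 min with compound at room temperature, then NADPH regeneration 1 h. Luciferin detection reagent added for 20 min; luminescence recorded. Ketoconazole positive control.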

SMILES	Potency [1]	Potency [2]	Potency [3]	Potency (Papain (Carica papaya))	Potency [4]	Potency [5]	outcome [6]	outcome [7]	Potency [8]	outcome [9]
NC(=O)OCC(COC(N)=O)c1ccccc1	inactive	inactive	inactive	inactive	inactive	inactive				
Nc1nc2c(ncn2COC(CO)CO)c(=O)[nH]1	inactive	inactive	inactive	inactive	inactive	inactive				
COc1ccc(C2CNC(=O)C2)cc1OC1CCCC1 (stereo not drawn)	inactive	inactive	inactive	inactive	inactive	inactive				
Cc1cc(C(C)(C)C)cc(C)c1CC1=NCCN1	inactive	4.36 µM (active)	inactive	inactive	inactive and 20.9 µM (active)	inactive and 18.6 µM (active)				
NS(=O)(=O)c1cc2c(cc1Cl)NCNS2(=O)=O	inactive	inactive	inactive	inactive	inactive	inactive				
CCC1(C)CC(=O)NC1=O (stereo not drawn)	inactive	inactive	inactive	inactive	inactive	inactive	inactive			
CCOC(=O)c1ncn2c1CN(C)C(=O)c1cc(F)ccc1-2	inactive	inactive	inactive and 13.5 µM (active)	inactive	inactive	inactive				
CC(=O)OCC(CCn1cnc2cnc(N)nc21)COC(C)=O	inactive	inactive	inactive	inactive	inactive	inactive				
O=c1[nH]cc(F)c(=O)[nH]1	inactive	inactive	inactive	inactive	13.2 µM (active)	23.7 µM (active) and 14.8 µM (active)				
CN1CCC(=C2c3ccccc3CC(=O)c3sccc32)CC1	inactive	1.38 µM (active)	inactive	inactive	inactive					
Cn1c(=O)c2c(ncn2C)n(C)c1=O	inactive	inactive	inactive	inactive	inactive	inactive				
O=C1N(c2ccccc2)c2ccccc2C1(Cc1ccncc1)Cc1ccncc1	inactive	inactive	2.19 µM (active)	inactive	inactive	inactive				
Clc1ccc2nsnc2c1NC1=NCCN1	inactive	17.4 µM (active)	inactive	inactive	inactive	inactive				
CC[C@@]1(O)C(=O)OCc2c1cc1n(c2=O)Cc2cc3c(CN(C)C)c(O)ccc3nc2-1	inactive	inactive	inactive	28.2 µM (active)	16.8 nM (active) and 57.8 nM (active)	10.6 nM (active) and 23 nM (active)		inactive		
CC(C)Cc1ccc(C(C)C(=O)O)cc1 (stereo not drawn)	inactive	inactive	inactive	inactive	inactive	inactive				
COc1cc2c(c(OC)c1OC)-c1ccc(OC)c(=O)cc1[C@@H](NC(C)=O)CC2	inactive	inactive	inactive	inactive	33.5 nM (active) and 33.2 nM (active)	15 nM (active) and 26.3 nM (active)				
Nc1ccn([C@H]2CC[C@@H](CO)O2)c(=O)n1	inactive	inactive	inactive	inactive						
Cc1cc(C(C)(C)C)c(O)c(C)c1CC1=NCCN1	inactive	1.95 µM (active)	inactive	inactive	inactive	inactive				
Clc1ccc(C(c2ccccc2Cl)C(Cl)Cl)cc1 (stereo not drawn)	inactive	inactive	12.3 µM (active)	inactive	inactive	inactive				
CN(C)C(=N)N=C(N)N	inactive									

SMILES	Potency [1]	Potency [2]	Potency [3]	Potency (Papain (Carica papaya))	Potency [4]	Potency [5]	outcome [6]	outcome [7]	Potency [8]	outcome [9]
C[C@H]1c2cccc(O)c2C(O)=C2C(=O)[C@]3(O)C(O)=C(C(N)=O)C(=O)[C@@H](N(C)C)[C@@H]3[C@@H](O)[C@@H]21	inactive	inactive	inactive	22.4 µM (active)	23.5 µM (active)	9.34 µM (active)				
Clc1ccc2c(c1)C(N1CCNCC1)=Nc1ccccc1O2	inactive	4.36 µM (active)	inactive	inactive	inactive	inactive				
N[C@@H](Cc1c[nH]c2ccc(O)cc12)C(=O)O	inactive	19.5 µM (active)	15.5 µM (active)	inactive	inactive	inactive				
COc1ccc2[nH]cc(CCNC(C)=O)c2c1	inactive	inactive	inactive	inactive	inactive	inactive				
COc1nc(C)nc(Cl)c1NC1=NCCN1	inactive	inactive	inactive	inactive	inactive	inactive				
CN1C(C(=O)Nc2ccccn2)=C(O)c2ccccc2S1(=O)=O	inactive	inactive	15.5 µM (active) and 10.7 µM (active)	inactive	inactive	inactive				
CCC1(c2ccccc2)C(=O)NCNC1=O	inactive	inactive	inactive	inactive	inactive	inactive				
CS(=O)(=O)Nc1ccc([N+](=O)[O-])cc1Oc1ccccc1	inactive	inactive	13.8 µM (active)	inactive	inactive	inactive				
NCCCCCC(=O)O	inactive	inactive	inactive	inactive	inactive	inactive				
Cc1ccc(C(=O)Nc2ccc(S(=O)(=O)O)c3cc(S(=O)(=O)O)cc(S(=O)(=O)O)c23)cc1NC(=O)c1cccc(NC(=O)Nc2cccc(C(=O)Nc3cc(C(=O)Nc4ccc(S(=O)(=O)O)c5cc(S(=O)(=O)O)cc(S(=O)(=O)O)c45)ccc3C)c2)c1	inactive	inactive	inactive	7.08 µM (active)	inactive	inactive				
Cc1cn([C@H]2C=C[C@@H](CO)O2)c(=O)[nH]c1=O	inactive	inactive	inactive	inactive	inactive	inactive				
CC[N+](CC)(CC)CCOc1cccc(OCC[N+](CC)(CC)CC)c1OCC[N+](CC)(CC)CC	inactive	inactive	inactive	inactive	inactive	inactive				
CC(C)NCC(O)COc1ccc(CCOCC2CC2)cc1 (stereo not drawn)	inactive	inactive	inactive	inactive	inactive	inactive				
NC(CO)C(=O)NNCc1ccc(O)c(O)c1O (stereo not drawn)	inactive			inactive	26.3 µM (active)					
CCc1cccc2c3c([nH]c12)C(CC)(CC(=O)O)OCC3 (stereo not drawn)	inactive		18.2 µM (active)	inactive	inactive	inactive				
O=c1c(-c2ccc(O)cc2)coc2cc(O)cc(O)c12	inactive		inactive	inactive	11.9 µM (active) and 13.5 µM (active)	11.9 µM (active) and 10.8 µM (active)				
COC(=O)Nc1nc2ccc(C(=O)c3cccs3)cc2[nH]1	inactive	inactive	inactive	inactive	13.3 nM (active) and 93.4 nM (active)	9.4 nM (active) and 66.1 nM (active)		inactive	inactive	
CC1(C)O[C@H]2CC(=O)OC[C@]23[C@H]2CC[C@@]4(C)[C@H](c5ccoc5)OC(=O)[C@H]5O[C@]54[C@]2(C)C(=O)C[C@@H]13	inactive	inactive	inactive		inactive	inactive				
NC12CC3CC(CC(C3)C1)C2	inactive			inactive	inactive	inactive				
NCCc1cnc[nH]1	inactive			inactive	inactive	inactive				

SMILES	Potency [1]	Potency [2]	Potency [3]	Potency (Papain (Carica papaya))	Potency [4]	Potency [5]	outcome [6]	outcome [7]	Potency [8]	outcome [9]
CC(C)C(=O)Nc1ccc([N+](=O)[O-])c(C(F)(F)F)c1	inactive			inactive						
CC(C(=O)O)c1cccc(C(=O)c2ccccc2)c1 (stereo not drawn)	inactive		19.5 µM (active)	inactive						
CC(COc1ccccc1)N(CCCl)Cc1ccccc1 (stereo not drawn)	inactive	0.723 µM (active)	12.1 µM (active)		inactive	inactive				
CCOC(=O)C(C)(C)Oc1ccc(Cl)cc1	inactive			inactive	inactive	inactive				
C[C@@H]1CC(=O)NN=C1c1ccc(NN=C(C#N)C#N)cc1	inactive	inactive	977 nM (active) and 692 nM (active)		9.44 µM (active) and 18.6 µM (active)	11.9 µM (active) and 23.7 µM (active)				
CN(Cc1cnc2nc(N)nc(N)c2n1)c1ccc(C(=O)N[C@@H](CCC(=O)O)C(=O)O)cc1	inactive	inactive			9.4 nM (active) and 148 nM (active)	9.4 nM (active) and 148 nM (active)				
CCOC(=O)Nc1ccc(NCc2ccc(F)cc2)nc1N	inactive	3.09 µM (active)			inactive	inactive		inactive	inactive	
CC(C)(Oc1ccc(C2CC2(Cl)Cl)cc1)C(=O)O (stereo not drawn)	inactive	inactive		inactive	inactive	inactive				
Cc1cn([C@H]2C[C@H](N=[N+]=[N-])[C@@H](CO)O2)c(=O)[nH]c1=O	inactive	inactive	inactive		inactive					
CN(CCOc1ccc(NS(C)(=O)=O)cc1)CCc1ccc(NS(C)(=O)=O)cc1	inactive		inactive	inactive	inactive	inactive				
O=C1c2c(O)ccc(O)c2C(=O)c2c(NCCNCCO)ccc(NCCNCCO)c21	inactive			inactive	0.186 µM (active)	0.132 µM (active)				
CC1COc2c(N3CCN(C)CC3)c(F)cc3c(=O)c(C(=O)O)cn1c23 (stereo not drawn)	inactive	inactive	inactive		inactive	inactive				
CCN1CCCC1CNC(=O)c1cc(S(=O)(=O)CC)c(N)cc1OC (stereo not drawn)	inactive		inactive	inactive	inactive	inactive				inactive
NC(=O)NO	inactive			inactive	inactive	inactive				
Cn1c(=O)c2[nH]cnc2n(C)c1=O	inactive	inactive		inactive	inactive	inactive				
CN1CCN2c3ccccc3Cc3ccccc3C2C1 (stereo not drawn)	inactive		inactive	inactive						
O=C(C1CCCCC1)N1CC(=O)N2CCc3ccccc3C2C1 (stereo not drawn)	inactive		inactive	inactive	inactive	inactive				
Cc1cnc(C(=O)NCCc2ccc(S(=O)(=O)NC(=O)NC3CCCCC3)cc2)cn1	inactive			inactive						
C[C@](N)(Cc1ccc(O)c(O)c1)C(=O)O	inactive		inactive	inactive	inactive	inactive				
Nc1c2c(nc3ccccc13)CCCC2	inactive	9.77 µM (active)	inactive		inactive	inactive				
